Data reported in PubChem BioAssay (NCATS).
Results filed as inconclusive are left out. The source made the active and inactive calls. The call rests on the fitted dose curve; in most records, active means well fitted curve in the direction sought with a large enough effect; inconclusive means small, poorly fitted or top-dose-only effect, or another doubt; inactive means no such curve, though single readings can be large; an effect the other way counts as inactive or inconclusive. Where a SMILES comes first, the peptide text is derived from it. The star is where a group is joined. AMC = Cc1cc(=O)oc2cc(N*)ccc12; Cbz = O=C(OCc1ccccc1)*; PhAc = O=C(Cc1ccccc1)*

Tests used:
[1] = target: Glutathione peroxidase 1 (Homo sapiens) (UniProt P07203); experiment: Primary qHTS Assay for Inhibitors of Recombinant Selenoprotein Glutathione Peroxidase 1 (GPX1) (AID 1845191); further: nearly all actives have a fitted effect of over 65% in size; further: potency means the concentration at half of the fitted maximal effect; on activity, negative = inhibition: on the % scale 0 is the no-effect control and ±100 the full control effect
Glutathione peroxidase 1 (Homo sapiens), sequence (P07203 whole entry, looked up): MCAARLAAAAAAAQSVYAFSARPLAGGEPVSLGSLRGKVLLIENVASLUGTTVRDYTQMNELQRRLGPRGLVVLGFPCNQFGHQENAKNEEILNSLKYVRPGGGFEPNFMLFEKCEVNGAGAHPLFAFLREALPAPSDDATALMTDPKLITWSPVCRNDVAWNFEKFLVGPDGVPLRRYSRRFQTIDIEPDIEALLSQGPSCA
How it was run: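 GR-coupled assay: compounds preincubated 30 min at room temperature with GPX1, then reaction started with CHP; final 10 nM GPX1, 1 mM GSH, 0.5 mM CHP, 0.5 mM NADPH, 100 nM GR, 0.01% BSA, pH 7.5 Tris buffer. NADPH fluorescence (340/450 nm) read at 0 and 15 min.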

[2] = target: Phospholipid hydroperoxide glutathione peroxidase GPX4 (Homo sapiens) (UniProt P36969); experiment: Primary qHTS Assay for Inhibitors of Recombinant Selenoprotein Glutathione Peroxidase 4 (GPX4) (AID 1845192); further: nearly all actives have a fitted effect of over 65% in size; further: potency means the concentration at half of the fitted maximal effect; on activity change, negative = inhibition: series mostly up to about 50 µM; on the % scale 0 is the no-effect control and ±100 the full control effect
Phospholipid hydroperoxide glutathione peroxidase GPX4 (Homo sapiens), sequence (P36969 whole entry, looked up): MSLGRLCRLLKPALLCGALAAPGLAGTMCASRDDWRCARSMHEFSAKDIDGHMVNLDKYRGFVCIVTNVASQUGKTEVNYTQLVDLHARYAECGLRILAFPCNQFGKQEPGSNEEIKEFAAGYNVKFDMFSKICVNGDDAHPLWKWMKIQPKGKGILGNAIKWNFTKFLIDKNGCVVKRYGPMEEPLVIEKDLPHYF
How it was run: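 GR-coupled assay: recombinant GPX4 preincubated 30 min with compound at room temperature; final 200 nM GPX4, 1 mM GSH, 0.5 mM cumene hydroperoxide, 0.5 mM NADPH, 100 nM GR, 0.01% BSA, pH 7.5 Tris. NADPH fluorescence (340/450 nm) read at 0 and 15 min.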

[3] = target: Luciferin 4-monooxygenase (Photinus pyralis) (UniProt P08659); experiment: Primary firefly luciferase (FLuc) qHTS assay for identification of artifact compounds. (AID 1845220); further: nearly all actives have a fitted effect of over 60% in size;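 on activity change, negative = inhibition: series mostly up to about 54 µM; plate controls were DMSO vehicle for no effect and no enzyme for full effect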
How it was run: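 Titrated compounds were incubated 15 min at RT, protected from light, with luciferin and ATP at 10 uM; reaction started with 10 nM FLuc, luminescence imaged at 5 min, and concentration-response fitted by Hill equation.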

[4] = Primary fluorescence-based thiol-reactive (MSTI) qHTS assay for identification of artifact compounds. (AID 1845221); further: nearly all actives have a fitted effect of over 65% in size; further: potency means the concentration at half of the fitted maximal effect;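 on activity change, negative = thiol reactive: series mostly up to about 54 µM; thiol-reactive compounds lower the probe fluorescence signal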
How it was run: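 Probe: MSTI 4 uM, PBS pH 7.4, 2% DMSO. Incubation 1 h, RT, light-protected. Readout fluorescence 525/598 nm.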

[5] = test system: Nanoluciferase (engineered Oplophorus gracilirostris luciferase); experiment: Primary Nanoluciferase (NLuc) qHTS assay for identification of artifact compounds. (AID 1845222);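 further: NLuc secreted into diluted conditioned medium of S16 cells; series mostly up to about 54 µM; 0% = DMSO and -100% = no enzyme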
How it was run: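 qHTS format, against NLuc in S16 cell-conditioned medium. Nano-Glo substrate 1:100 was added after 15 min at room temperature. Luminescence was taken after a further 5 min.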

[6] = Primary redox qHTS assay for identification of artifact compounds. (AID 1845223);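 further: 0% = DMSO and 100% = reference compound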
How it was run: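 Amplex Red (25 uM) and HRP (250 mU/mL) in HBSS, with compounds for 15 min, then 250 uM DTT for 30 min, room temperature, dark. Fluorescence 525/598 nm read; normalized to DMSO and 10 uM DA3003; Hill fit.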

COc1ccc(Oc2c(Cl)cnn(C3c4ccccc4-c4ccccc43)c2=O)cc1
inactive: Potency [1] | Potency [2] | Potency [3] | Potency [4] | Potency [5] | Potency [6]

COC(=O)C1=COC(O[C@@H]2O[C@H](COC(=O)/C=C/c3ccc(O)cc3)[C@@H](O)[C@H](O)[C@H]2O)C2C(CO)=CCC12 (stereo not given in full)
inactive: Potency [1] | Potency [2] | Potency [3] | Potency [4] | Potency [5] | Potency [6]

C[C@@H]1O[C@@H](O[C@H]2[C@H](OC(=O)[C@]34CCC(C)(C)C[C@H]3C3=CCC5[C@@]6(C)CC[C@H](O[C@@H]7O[C@H](CO[C@@H]8OC[C@H](O)[C@H](O)[C@H]8O[C@@H]8OC[C@@H](O)[C@H](O)[C@H]8O)[C@@H](O)[C@H](O)[C@H]7O)C(C)(C)C6CC[C@@]5(C)[C@]3(C)C[C@H]4O)O[C@H](CO)[C@@H](O)[C@@H]2O)[C@H](O[C@@H]2O[C@H](CO)[C@@H](O)[C@H](O)[C@H]2O)[C@H](O)[C@H]1O[C@@H]1OC[C@@H](O)[C@H](O[C@@H]2OC[C@@H](O)[C@H](O)[C@H]2O)[C@H]1O (stereo not given in full)
inactive: Potency [1] | Potency [2] | activity change, negative = inhibition [3] 2.11% [at 6.45 µM] | activity change, negative = thiol reactive [4] 385% [at 6.41 µM] | activity, negative = inhibition [5] 3.87% [at 6.45 µM] | redox activity (% of DA3003) [6] 13.7% [at 6.41 µM]

COc1cc(O)cc(C)c1C(=O)OC1C(CO)OC(n2ccc(=O)[nH]c2=O)C1OC(C)=O (stereo not given)
inactive: Potency [1] | Potency [2] | Potency [3] | Potency [5] | Potency [6]
active: Potency [4] 9.22 µM

CC1OC(OC2C(OC3C(O[C@H]4CC[C@@]5(C)C(CC[C@]6(C)C5CC=C5C7CC(C)(C)CC(O)[C@]7(C)CC[C@]56C)C4(C)C)OC(C(=O)O)C(O)C3O)OCC(O)C2O)C(O)C(O)C1O (stereo not given in full)
inactive: Potency [1] | Potency [2] | activity change, negative = inhibition [3] 4.47% [at 11.6 µM] | activity change, negative = thiol reactive [4] 167% [at 11.5 µM] | activity, negative = inhibition [5] 4.85% [at 11.6 µM] | redox activity (% of DA3003) [6] 9.66% [at 11.5 µM]

N#Cc1cc(-c2n[nH]c(-c3ccncc3)n2)ccn1
inactive: Potency [1] | Potency [2] | Potency [3] | Potency [4] | Potency [5] | Potency [6]

C=C1C(O)CCC2(C)CC3(OC)OC(=O)C(C)=C3CC12 (stereo not given)
inactive: Potency [1] | Potency [2] | Potency [3] | Potency [4] | Potency [5] | Potency [6]

CC1(C)CC[C@]2(C(=O)O)CC[C@]3(C)C(=CCC4[C@@]5(C)C(=O)C[C@H](O)[C@@](C)(CO)C5CC[C@]43C)[C@@H]2C1 (stereo not given in full)
inactive: Potency [1] | Potency [2] | Potency [3] | Potency [4] | Potency [5] | Potency [6]

CC(=O)O[C@@H]1C(=O)C(C)=C(CCC(C)CC(=O)O)[C@@]2(C)CCCC(C)(C)C12 (stereo not given in full)
inactive: Potency [1] | Potency [2] | Potency [3] | Potency [4] | Potency [5] | Potency [6]

C=C1CC[C@@H]2[C@@](C)(CO[C@@H]3O[C@H](CO)[C@@H](O)[C@H](O)[C@H]3O)[C@H](O)CC[C@@]2(C)[C@@H]1CC/C(C)=C/CO[C@@H]1O[C@H](CO)[C@@H](O)[C@H](O)[C@H]1O
inactive: Potency [1] | Potency [2] | Potency [3] | Potency [4] | Potency [5] | Potency [6]

CC1=CCC(O)C2(C)CCC3C(C)C(=O)OC3C12 (stereo not given)
inactive: Potency [1] | Potency [2] | Potency [3] | Potency [4] | Potency [5] | Potency [6]

CCCO[C@@H]1O[C@H](CO)[C@@H](O)[C@H](O)[C@H]1O[C@@H]1OC[C@@H](O)[C@H](O)[C@H]1O
inactive: Potency [1] | Potency [2] | Potency [3] | Potency [4] | Potency [5] | Potency [6]

CC1(C)CC[C@]2(C(=O)O)CC[C@]3(C)C(=CCC4[C@@]5(C)C[C@@H](O)[C@H](O)[C@](C)(CO)C5CC[C@]43C)[C@@H]2[C@@H]1O (stereo not given in full)
inactive: Potency [1] | Potency [2] | Potency [3] | Potency [4] | Potency [5] | Potency [6]

C=C1C(OC(C)=O)[C@@]23CCC4[C@](C)(C(=O)O)CCC[C@@]4(C)[C@]2(O)CC[C@H]1C3 (stereo not given in full)
inactive: Potency [1] | Potency [2] | Potency [3] | Potency [4] | Potency [5] | Potency [6]

CC1=CCC[C@@H]2[C@@](C)(CCc3ccoc3)[C@H](C(=O)O)CC[C@@]12C
inactive: Potency [1] | Potency [2] | Potency [3] | Potency [4] | Potency [5] | Potency [6]

CC(O)C(O)/C=C/C=C/C(=O)O[C@@H]1C=C(C(=O)O)[C@](O)(CO)[C@@]2(C)CCCC(C)(C)[C@H]12 (stereo not given in full)
inactive: Potency [1] | Potency [2] | Potency [3] | Potency [4] | Potency [5] | Potency [6]

O=C(OC(C(F)(F)F)C(F)(F)F)N1CCN(Cc2cccc(Oc3ccccc3)c2)CC1
inactive: Potency [1] | Potency [2] | Potency [3] | Potency [4] | Potency [5] | Potency [6]

CCC1(O)CC2c3cc(OC)c(OC)cc3CCN2CC1CC(C)C (stereo not given)
inactive: Potency [1] | Potency [2] | Potency [3] | Potency [4] | Potency [5] | Potency [6]

C=C(C(=O)O)C1CC(O)C2(C)CCCC(C)(O)C2C1 (stereo not given)
active: Potency [4] 11.9 µM
inactive: Potency [1] | Potency [2] | Potency [3] | Potency [5] | Potency [6]

CCOC(=O)CNC(=O)[C@@H]1CCCN1C(=O)Cc1ccccc1 (PhAc-Pro-Gly-OEt)
inactive: Potency [1] | Potency [2] | Potency [3] | Potency [4] | Potency [5] | Potency [6]

C=C1C2(C)CC3C4(C)OC(C5OC56C4=CC(=O)OC6(C)C)C3(C)C13C(=O)OC(C)C3(O)C2=O (stereo not given)
inactive: Potency [1] | Potency [2] | Potency [3] | Potency [4] | Potency [5] | Potency [6]

Cc1cc(=O)oc2cc(NC(=O)[C@H](CCC(=O)O)NC(=O)[C@H](CC(C)C)NC(=O)[C@H](CC(C)C)NC(=O)OCc3ccccc3)ccc12 (Cbz-Leu-Leu-Glu-{AMC})
active: Potency [1] 22.7 µM | Potency [2] 22.7 µM
inactive: Potency [3] | Potency [4] | Potency [5] | Potency [6]

C[C@H]1CCN2C[C@]34C[C@@]5(C(=O)Nc6c5ccc5c6OC=CC(C)(C)O5)C(C)(C)C3C[C@]12C(=O)N4C (stereo not given in full)
inactive: Potency [1] | Potency [2] | Potency [3] | Potency [4] | Potency [5] | Potency [6]

O=C1C(Cl)=C(N2CCOCC2)C(=O)N1c1ccc(Cl)c(Cl)c1
inactive: Potency [1] | Potency [2] | Potency [3] | Potency [4] | Potency [5] | Potency [6]

CC[C@H]1OC(=O)[C@H](C)[C@@H](O[C@H]2C[C@@](C)(OC)[C@@H](O)[C@H](C)O2)C(C)[C@@H](O[C@@H]2O[C@H](C)C[C@H](N(C)C)[C@H]2O)[C@](C)(O)C[C@@H](C)CN(C)[C@H](C)[C@@H](O)[C@]1(C)O (stereo not given in full)
inactive: Potency [1] | Potency [2] | Potency [3] | Potency [4] | Potency [5] | Potency [6]

COc1cc2c(c(OC)c1O)C(c1ccc(O)cc1)C1C(=O)OC3C(COC(=O)C1=C2)OC(CO)(OC1OC(COC(=O)/C=C/c2ccc(OC4OC(C)C(O)C(O)C4O)cc2)C(O)C(O)C1O)C3O (stereo not given)
active: Potency [4] 4.5 µM
inactive: Potency [1] | Potency [2] | activity change, negative = inhibition [3] -10.6% [at 11.6 µM] | activity, negative = inhibition [5] -14.9% [at 11.6 µM] | redox activity (% of DA3003) [6] 0.553% [at 11.5 µM]

CC1(C)CC[C@]2(C(=O)OC3OC(CO)C(O)C(O)C3O)CC[C@]3(C)C(=CCC4[C@@]5(C)C[C@@H](O)[C@H](OC6OC(C(=O)O)C(O)C(O)C6O)C(C)(C)C5CC[C@]43C)[C@@H]2C1 (stereo not given in full)
inactive: Potency [1] | Potency [2] | activity change, negative = inhibition [3] -3.02% [at 11.6 µM] | activity change, negative = thiol reactive [4] 309% [at 11.5 µM] | activity, negative = inhibition [5] 1.92% [at 11.6 µM] | redox activity (% of DA3003) [6] 1.95% [at 11.5 µM]

C=C[C@@]1(C)CCC2=C([C@H]1OC(C)=O)[C@H](OC(C)=O)CC1[C@](C)(C(=O)OC)CC[C@H](OC(C)=O)[C@]21C (stereo not given in full)
inactive: Potency [1] | Potency [2] | Potency [3] | Potency [4] | Potency [5] | Potency [6]

C=C1CC23CC(=O)C4C(CO)(CO)CCCC4(C)C2CCC1C3 (stereo not given)
inactive: Potency [1] | Potency [2] | Potency [3] | Potency [4] | Potency [5] | Potency [6]

C/C=C/C1OC2=C(C(=O)OC2(C)O)C(O)C1O (stereo not given)
inactive: Potency [1] | Potency [2] | Potency [3] | Potency [4] | Potency [5] | Potency [6]

COc1cc(/C=C/C(=O)O)ccc1O[C@@H]1O[C@H](CO)[C@@H](O)[C@H](O)[C@H]1O[C@@H]1OC[C@](O)(CO)[C@H]1O
inactive: Potency [1] | Potency [2] | Potency [3] | Potency [4] | Potency [5] | Potency [6]

C[C@@H](NC(=O)c1cc(C(=O)N[C@@H](Cc2ccccc2)[C@H](O)CNC2CC2)cc(N(C)S(C)(=O)=O)c1)c1ccccc1
inactive: Potency [1] | Potency [2] | Potency [3] | Potency [4] | Potency [5] | Potency [6]

CC12CC(c3ccoc3)OC(=O)C1CCC1(C)C2CCC(O)C1(C)O (stereo not given)
inactive: Potency [1] | Potency [2] | Potency [3] | Potency [5] | Potency [6]
active: Potency [4] 16.5 µM

C[C@@H]1CC2OC(=O)C3=C2C(CCC3O)[C@@]12C[C@@H](c1ccoc1)OC2=O (stereo not given in full)
inactive: Potency [1] | Potency [2] | Potency [3] | Potency [4] | Potency [5] | Potency [6]

CC(=O)N[C@H](Cc1c[nH]c2ccccc12)C(=O)OCc1cc(C(F)(F)F)cc(C(F)(F)F)c1
inactive: Potency [1] | Potency [2] | Potency [3] | Potency [4] | Potency [5] | Potency [6]
